Measured values as given in PubChem BioAssay (EPA / NIEHS).
Active and inactive are the calls of the source. The calls were made as follows: active = hit-call score of the fitted dose curve at least 0.9, where 1 is the maximum; inactive = score below 0.9.

These compounds were tested on Monokine induced gamma interferon (MIG), CXCL9 (gene 4283) (assay: BSK_SAg_MIG: BioMAP Diversity Plus: SAg Assay for Monokine induced gamma interferon (MIG) Biomarker Activity (AID 2283092)). Details: primary human HUVEC with PBMC; actives raise or lower the signal.
Experimental: BSK_SAg is a cell-based, multiplexed-readout assay that uses umbilical vein endothelium and peripheral blood mononuclear cells, a human vascular primary cell co-culture, with measurements taken at 24 hours after chemical dosing in a 96-well plate.BSK_SAg_MIG is an assay component measured in the BSK_SAg assay. It measures MIG antibody related to regulation of gene expression using ELISA technology.Data from the assay component BSK_SAg_MIG was analyzed into 1 assay endpoint. This assay endpoint, BSK_SAg_MIG, was analyzed with bidirectional fitting relative to DMSO as the negative control and baseline of activity. Using a type of binding reporter, gain or loss-of-signal activity can be used to understand changes in the signaling as they relate to the gene CXCL9. Furthermore, this assay endpoint can be referred to as a primary readout, because this assay has produced multiple assay endpoints where this one serves a signaling function. To generalize the intended target to other relatable targets, this assay endpoint is annotated to the cytokine intended target family, where the subfamily is chemotactic factor.
The levels of cell surface (or secreted, indicated by the prefix "s") biomarker endpoints were measured by ELISA. Overt cytotoxicity to cells in confluent adherent cultures (all systems other than the BT system) was assessed by measuring total protein levels using sulforhodamine B (SRB) staining in parallel cultures at the time of biomarker measurements, indicated as SRB endpoints. For proliferation assays for adherent cell types, individual cell types are cultured at sub-confluence and relative cell numbers quantified by SRB staining at time points optimized for each system (48 h: 3C and CASM3C systems; 72 h: BT and HDF3CGF systems; 96 h: SAg system). SRB was performed by staining cells with 0.1% SRB after fixation with 10% TCA and reading wells at 560 nm.Viability and proliferation of PBMC (T cells) was quantified by Alamar Blue reduction for the SAg and BT systems. For PBMC viability (referred to as PBMC Cytotoxicity within the assay endpoint names), cells were plated (75,000/well in a 96-well plate) and then chemical samples added for 1 h before addition of activators, SEB and TSST-1 (20 ng/mL final concentration each). Cells were incubated for 90 h. Then, Alamar Blue (20 uL/well) (Invitrogen, Cat DAL1100) was added for 6 h, and the plates were read with a fluorescence microplate reader at 546/580 nm (excitation/emission). For PBMC proliferation, cells were plated and activated as above but incubated for only 16 h prior to addition of Alamar Blue. Plates were read after 6 h.
`CC1(C)C(=O)N(Cl)C(=O)N1Cl` was tested, and the outcome was “inactive”. With `CCCCCOC(C)=O` the outcome was “inactive”. For `OCCOCCOCCO`, the outcome was “inactive”. With `O=C(O)c1ccc2c(c1)nc(C(=O)NC1CCN(C3CC3)CC1)n2Cc1cc(-c2ccc(Cl)s2)on1` the outcome was “inactive”. In the case of `FC(F)=C(F)C(F)(F)C(F)(F)C(F)(F)C(F)(F)C(F)(F)C(F)(F)F`, the outcome is reported as “inactive”. In the case of `CCCCOC(=O)c1ccccc1`, the outcome is reported as “inactive”. In the case of `NNC(=O)c1ccncc1`, the outcome is reported as “inactive”. For `OC[C@H]1O[C@@H]2O[C@H]3[C@H](O)[C@@H](O)[C@@H](O[C@H]4[C@H](O)[C@@H](O)[C@@H](O[C@H]5[C@H](O)[C@@H](O)[C@@H](O[C@H]6[C@H](O)[C@@H](O)[C@@H](O[C@H]7[C@H](O)[C@@H](O)[C@@H](O[C@H]1[C@H](O)[C@H]2O)O[C@@H]7CO)O[C@@H]6CO)O[C@@H]5CO)O[C@@H]4CO)O[C@@H]3CO`, the outcome was “inactive”. In the case of `CCCCCCOC(=O)CC(CC(=O)OCCCCCC)(OC(=O)CCC)C(=O)OCCCCCC`, the outcome is reported as “inactive”. `O=S1(=O)CCCO1` was tested, and the outcome was “inactive”. With `O=S(=O)(O)CCC(F)(F)C(F)(F)C(F)(F)C(F)(F)C(F)(F)C(F)(F)F` the outcome was “inactive”. For `CCn1nc(C)c2c1C(=O)NCC(c1ccc(O)cc1)=N2`, the outcome was “inactive”. `O=C(O)c1cccc(C(=O)O)c1` was tested, and the outcome was “inactive”. With `C=CN1CCCC1=O` the outcome was “inactive”. In the case of `CCCCCCCCCCCCCCO`, the AC50 is reported as 39.4 µM (active). For `OCc1c[nH]c2ccccc12`, the outcome was “inactive”. In the case of `c1ccc(C(O[C@@H]2CCCN(CCc3ccc4c(c3)OCO4)C2)c2ccccc2)cc1`, the AC50 is reported as 30.9 µM (active). `O=C1CN(N=Cc2ccc([N+](=O)[O-])o2)C(=O)N1` was tested, and the outcome was “inactive”. `CCCCN1C(=O)[C@@H]([C@H](O)C2CCCCC2)NC(=O)C12CCN(Cc1ccc(Oc3ccc(C(=O)O)cc3)cc1)CC2` was tested, and the outcome was “inactive”. In the case of `c1ccc2cc3ccccc3cc2c1`, the outcome is reported as “inactive”. For `CCCC(CCC)C(=O)O`, the outcome was “inactive”. In the case of `OCCC(F)(F)C(F)(F)C(F)(F)C(F)(F)F`, the outcome is reported as “inactive”. For `CC(=O)c1ccccc1`, the outcome was “inactive”. For `C=CCc1cc(S(=O)(=O)c2ccc(O)c(CC=C)c2)ccc1O`, the AC50 was 34.8 µM (active). `OC(CCl)CCl` was tested, and the outcome was “inactive”. `CC(C)CC(C)O` (stereo not given) was tested, and the outcome was “inactive”. With `NCC(F)(F)C(F)(F)C(F)(F)C(F)(F)F` the outcome was “inactive”. `Cn1cc[nH]c1=S` was tested, and the outcome was “inactive”. For `O=C(Cl)C(F)(F)C(F)(F)C(F)(F)C(=O)Cl`, the outcome was “inactive”. With `CCCc1ccccc1` the outcome was “inactive”. For `FC(F)C(F)(F)COCC1CO1` (stereo not given), the outcome was “inactive”. For `CCOC(N)=O`, the outcome was “inactive”. For `OCc1ccccc1`, the outcome was “inactive”. For `NC(=O)N(O)[C@@H]1COc2cc(OCc3ccccc3)ccc21`, the outcome was “inactive”. For `CCCCCCCC/C=C\CCCCCCCC(=O)OC[C@@H](O)[C@H]1OC[C@H](O)[C@H]1O`, the outcome was “inactive”. With `Cc1cccc(O)c1C` the outcome was “inactive”. With `OC(Cn1cncn1)(Cn1cncn1)c1ccc(F)cc1F` the outcome was “inactive”. In the case of `CC(C)c1nnc2ccc(-c3ocnc3-c3cc(F)ccc3F)cn12`, the outcome is reported as “inactive”. In the case of `Cc1nc(-c2ccccn2)ncc1C(=O)Nn1cc(C)c2cc(F)ccc21`, the outcome is reported as “inactive”. In the case of `COS(C)(=O)=O`, the outcome is reported as “inactive”.
